Screening data from PubChem.
Most compounds without a hit are left out; they make up all but 3.4% or so of the library.
Mcl1 Bid PPI: Mcl-1/Bid interaction inhibition. TR-FRET Mcl-1/Bid-Dy647 peptide binding, 1536-well. AID 1021. 220,000 tested, 0.97% active. inhibition, % at 21.7 µM;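 active = compounds that cut the binding signal by more than half at the single screening dose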;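 also: His-tagged Mcl-1 with europium anti-His antibody binding Bid BH3 peptide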
Target sequence (Q07820 whole entry, looked up): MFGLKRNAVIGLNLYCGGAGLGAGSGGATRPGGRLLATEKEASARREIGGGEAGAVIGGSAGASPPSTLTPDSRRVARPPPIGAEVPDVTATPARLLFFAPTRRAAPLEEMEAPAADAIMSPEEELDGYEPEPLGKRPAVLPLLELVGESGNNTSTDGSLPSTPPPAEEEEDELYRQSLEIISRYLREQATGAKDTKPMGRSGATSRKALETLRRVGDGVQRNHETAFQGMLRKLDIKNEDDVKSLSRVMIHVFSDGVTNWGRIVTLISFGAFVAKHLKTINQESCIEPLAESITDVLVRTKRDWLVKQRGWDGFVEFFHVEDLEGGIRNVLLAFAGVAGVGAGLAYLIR
Mcl1-Noxa inh: disrupts binding of human Mcl-1 to Noxa peptide | TR-FRET Mcl-1/Noxa peptide binding, 2 h | Q07820 | inhibition, % at 21.7 µM | AID 1022 | 220,000 tested, 1.5% active;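 active = compounds that cut the protein-peptide binding signal by more than 50% relative to plate controls in a single-dose test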;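 also: His-tagged Mcl-1 with rhodamine Noxa BH3 peptide and terbium anti-His antibody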
Bim-Mcl-1: human Bim-Mcl-1 interaction inhibition | Q07820 | Bead-based flow cytometry, Bim peptide-Mcl-1 binding | inhibition, % at 10 µM | 190,000 tested, 0.1% active; in the data active = inhibition above about 40%
14-3-3 Bad PPI: disrupts binding of bovine 14-3-3 zeta to phospho-Bad peptide. inhibition, % at 21.7 µM. 220,000 tested, 0.71% active. TR-FRET 14-3-3zeta/Dy647-pBad peptide displacement, 1 h. P63103;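 active = inhibition above about 70%, limit read from the data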
Target sequence (P63103 whole entry, looked up): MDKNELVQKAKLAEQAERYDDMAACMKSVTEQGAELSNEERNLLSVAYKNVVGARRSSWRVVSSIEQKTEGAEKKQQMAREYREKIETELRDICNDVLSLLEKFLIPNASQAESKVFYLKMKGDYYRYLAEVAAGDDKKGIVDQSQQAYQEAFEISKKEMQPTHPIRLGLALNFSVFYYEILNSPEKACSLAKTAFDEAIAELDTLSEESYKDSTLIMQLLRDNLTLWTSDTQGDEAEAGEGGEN
m-calpain inh: blocks pig calpain II enzyme activity; purified calpain II, fluorogenic peptide substrate, 30 min; inhibition, % at 16 µM; 220,000 tested, 0.37% active;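 active = inhibition above about 50%, limit read from the data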
NCF1 inh: blocks human p47phox regulatory protein of NADPH oxidases. p47phox/p22phox peptide binding, fluorescence polarization, 2 h. inhibition, % at 24.7 µM. 220,000 tested, 0.53% active. AID 1274;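 active = inhibition above about 30%, limit read from the data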
Large screens that a line does not name were inactive; ! = a repeat was not active; [ ] = another dose, or the depositor's remark.

CCC(C)(C)n1nnnc1CN(Cc1ccc(Cl)cc1)Cc1ccco1	Mcl1 Bid PPI 56.9
O=C(CCNc1ccccc1)c1cccc([N+](=O)[O-])c1	m-calpain inh 50.6
CC(C)c1cc(C(C)C)c(S(=O)(=O)NNC(=O)c2ccncc2)c(C(C)C)c1	none
COc1ccc(-c2nc3ccccc3c(=O)n2CCOc2cccc(C)c2C)cc1	Mcl1 Bid PPI 95
CC(C)c1ccc(CNc2nc3nc4c(c(=O)n3[nH]2)CCC4)cc1	none
COc1ccc(C(=O)NCC(=O)NCC(c2ccco2)N(C)C)cc1OC (stereo unspecified)	none
COCCCN1C(=O)C(=O)/C(=C(/O)c2ccc(OC)cc2)C1c1cccc(OC)c1 (stereo unspecified)	Mcl1-Noxa inh 63.8
CCn1c(SCc2nc3cc(OC)c(OC)cc3c(=O)[nH]2)nc2ccccc21	none
CN(C)CCCN(C(=O)c1ccc2c(c1)CCCC2)c1nc2c(F)cccc2s1	Mcl1-Noxa inh 56
COc1ccc2c(=O)c3c(=O)n(CCc4ccccc4)c(C(C)C)nc3oc2c1	Mcl1 Bid PPI 77 (no result: Bim-Mcl-1)
O=C(O)C(Cc1ccccc1)N1C(=O)/C(=C/c2ccccc2)SC1=S (stereo unspecified)	none
O=c1c2c(nc3nc(NCc4cccc(Cl)c4)[nH]n13)CCC2	14-3-3 Bad PPI 72
CCOC(=O)c1c(C)n(-c2ccc(C)cc2)c2ccc(OCC(O)CN3CCN(C)CC3)cc12 (stereo unspecified)	NCF1 inh 54
COc1ccc(CN2CNc3c(c(=O)n(C)c(=O)n3C)C2)cc1	none
O=C(CCS(=O)(=O)c1cccc2nsnc12)NCc1ccccc1Cl	none
CCO[C@H]1OC(C(=O)N2CCN(C)CC2)=C[C@@H](c2ccc(Br)cc2)[C@@H]1CCCO	none
CCOC(=O)C1CCN(S(=O)(=O)c2cc(Br)cc3c2N(C(=O)C2CC2)CC3)CC1	m-calpain inh 61
COc1ccc(NC(=O)CN2CCOCC2)cc1	Mcl1 Bid PPI 71, 14-3-3 Bad PPI 73
O=C(COC(=O)C1CC(=O)N(Cc2ccccc2)C1)Nc1ccccc1F (stereo unspecified)	none
Cc1ccccc1C(=O)O/N=C(\N)c1ccncc1	none
CN(C)c1ccc(N=Nc2ccccc2C(=O)OCC(=O)N(C)c2ccccc2)cc1	none
CCCCCn1c(N)c(-c2nc3ccccc3o2)c2c([N+](=O)[O-])nn(CC)c(=O)c21	Mcl1 Bid PPI 60.5, Mcl1-Noxa inh 97.3
Cc1cccc(C)c1NC(=O)COC(=O)c1cccnc1	Mcl1-Noxa inh 55.8
CC(C)(C)N(Cc1ccccc1)C(=O)CCc1ccccc1	none
Cc1nn(-c2ccc(Cl)c(Cl)c2)c(C)c1C(=O)O	Bim-Mcl-1 54.0
CC(/C=C1\SC(=S)N(CCCC(=O)Nc2ccc(C(=O)O)cc2)C1=O)=C\c1ccccc1	Mcl1-Noxa inh 52
CCCCCn1c(N)c(-c2nc3ccccc3s2)c2c([N+](=O)[O-])nn(CC)c(=O)c21	none
N#CC(c1ccc(Cl)nn1)c1c(F)cccc1Cl (stereo unspecified)	none
O=[N+]([O-])c1cccc(-c2noc(COc3ccccc3)n2)c1	none
COc1ccc(Nc2nnc(-c3ccc(N4CCOCC4)c([N+](=O)[O-])c3)c3ccccc23)cc1	none
CCOC(=O)c1c(NC(=O)CSc2nnnn2C)sc(C)c1-c1ccc(C)cc1	m-calpain inh 55.8
O=C1CCCC(O)=C1C(C#Cc1ccccc1)C1=C(O)CCCC1=O	Mcl1-Noxa inh 52.2
O=C(COc1ccc(Br)cc1CNC1CCCC1)Nc1ccccc1	none
CC1(C)OC(=O)C(=Cc2ccc(-c3ccc(S(N)(=O)=O)cc3)o2)C(=O)O1	none
Cc1ccccc1C1=Nn2c(nnc2-c2ccco2)SC1	none (no result: Bim-Mcl-1)
Cc1cccc(NC(=O)CN2C(=O)S/C(=C\c3ccc(-c4cccc(C(=O)O)c4C)o3)C2=O)c1	none
O=[N+]([O-])C1=CC=C2C(=NC3(CCCCC3)N2O)C1=NCCc1ccccc1	NCF1 inh 130
CCOC(=O)C1(CC2CCCCO2)CCN(Cc2cc3ccccc3[nH]2)CC1 (stereo unspecified)	none
O=C(CCCN1C(=O)/C(=C/c2ccccc2Cl)SC1=S)NNC(=O)c1ccc(Cl)cc1Cl	m-calpain inh 51.9 (no result: Bim-Mcl-1)
CCOC(=O)CC(NC(=O)CCc1c(C)nc2ncnn2c1C)c1ccc(C)cc1 (stereo unspecified)	none
CC(C)C[C@H](NC(=O)c1nc[nH]c1C(=O)N1CCN(c2ccccc2)CC1)C(=O)OCc1ccccc1	none (no result: Bim-Mcl-1)
CN(C)c1ccc(-c2nn3c(-c4ccc(Cl)cc4Cl)nnc3s2)cc1	Mcl1 Bid PPI 93.3, Mcl1-Noxa inh 87.1
COc1ccc(N2CSC3=C(C#N)C(c4cc(OC)c(OC)cc4OC)CC(=O)N3C2)c(OC)c1 (stereo unspecified)	NCF1 inh 32.7
Cc1cc(C)c2cc3c(N)c(C(=O)N4CCOCC4)sc3nc2c1	none (no result: NCF1 inh)
O=C(NNC(=O)c1ccccc1Cl)c1cccs1	none
COc1ccc(/C=N/NC(=O)C(=O)/C=C2\NC3(CCCC3)Cc3ccccc32)cc1	none
CCCOC(=O)c1ccc(Oc2cn[nH]c2-c2ccc(OCC)cc2O)cc1	m-calpain inh 53
CC(C)C(=O)N1CCN(c2ccccc2N)CC1	m-calpain inh 81.1
O=C(CC1NCCNC1=O)Nc1cccc([N+](=O)[O-])c1 (stereo unspecified)	Bim-Mcl-1 58.0
CS(=O)(=O)N1CCN(c2ccc(C(=O)N3CCOCC3)cc2[N+](=O)[O-])CC1	none
CC(=O)/C(N=Nc1ccc(C(=O)O)cc1)=C(\C)O	none (no result: Bim-Mcl-1)
C/C(=N\NC(=O)CSc1nc(C)cc(C)n1)c1ccc([N+](=O)[O-])cc1	none (no result: Bim-Mcl-1)
O=C1CC2C(=O)NCCN2C(=NC(=O)c2ccccc2)N1 (stereo unspecified)	none
COc1ccc2nc(C)c3cc(C)oc3c2c1	none (no result: Mcl1-Noxa inh)
CC1CCCN(C(=O)c2cccc(S(=O)(=O)Nc3cc(C(F)(F)F)ccc3Cl)c2)C1 (stereo unspecified)	14-3-3 Bad PPI 90
O[C@@H](CNC[C@H](O)c1ccccc1)c1ccccc1	none
O=C(NCc1ccccc1)C(=O)NCC(c1ccco1)N1CCN(c2ccccc2F)CC1 (stereo unspecified)	NCF1 inh 59
COc1ccc(/C=N/n2c(=O)[nH]c3c([nH]c4ccc(Br)cc43)c2=O)cc1CN1CCOCC1	Mcl1-Noxa inh 54.1
Cc1cc(C)c[n+](-c2nc3ccccc3nc2C(=C=[N-])C#N)c1	Bim-Mcl-1 46!
CCCCCc1cc(=O)oc2c(C(CCN3CCCC(C)C3)c3ccc4c(c3)OCO4)c(OC)cc(OC)c12 (stereo unspecified)	NCF1 inh 32.9 (no result: Bim-Mcl-1)
O=C(Cc1cccs1)N/N=C/C=C/c1ccco1	Mcl1-Noxa inh 70.3
CN(CCOC(=O)c1ccc2c(c1)OCO2)C(C)(C)C	none
Cc1ccc(/C=N/n2c(C3CCCCC3)n[nH]c2=S)s1	none
O=c1cc(-c2ccccc2)oc2cc(OCc3ccccc3)cc(O)c12	none
O=Cc1ccc(N2CCCC2)c([N+](=O)[O-])c1	none
O=C(CN1CCOCC1)N/N=C/c1ccc(-c2cccc(Cl)c2Cl)o1	14-3-3 Bad PPI 77 (no result: Bim-Mcl-1)
CC(=O)N1CCN(CC(=O)Nc2cc([N+](=O)[O-])ccc2Cl)CC1	none
c1cc2ccc3ccc(CN4CCOCC4)c4ccc(c1)c2c34	14-3-3 Bad PPI 84.8[fluorescence artefact?]
